Nine molecules from PubChem BioAssay (NCATS) can be followed below.

Structures are written as SMILES. Inconclusive results are not listed. Activity calls are given as the source filed them. Unless noted, calls follow the shape of the dose curve; as a rule, active = well fitted curve in the direction sought with a large enough effect; inconclusive = small, poorly fitted or top-dose-only effect, or another doubt; inactive = no such curve, though single readings can be large; an effect the other way counts as inactive or inconclusive.

Assay [1] is described as follows: qHTS of Trypanosoma Brucei Inhibitors: LOPAC Validation (AID 624147). Also: 0% is about no effect. The following applies: purified enzyme assay, luminescence, 45 min; series mostly up to 57.5 µM. The essentials: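 T. brucei PYK with substrate was exposed to pin-transferred compounds across a concentration series, then started with 130 uM ADP (final). After 45 min at room temperature, Kinase-Glo Plus luminescence was read, normalized and curve-fitted.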
(In general: Quantitative high-throughput screening tests each substance at several concentrations.)

The target of assay [2] is Glucagon-like peptide 1 receptor (Homo sapiens) (UniProt P43220). The experiment in a line: qHTS of GLP-1 Receptor Agonists: LOPAC Validation (AID 624148).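 Also: 0% is about no effect; higher luminescence signal means agonism.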 The settings on record: GLP-1R agonist cell assay; series mostly up to 46.1 µM. The gist of the method: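 HEK293 cells stably co-expressing GLP-1R and a cAMP-responsive luciferase reporter, plated 12 hours before compound, then incubated 4-6 hr at 37 deg C. Luminescence read 12 min after detection reagent.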
Sequence of Glucagon-like peptide 1 receptor (Homo sapiens) (P43220 whole entry, looked up): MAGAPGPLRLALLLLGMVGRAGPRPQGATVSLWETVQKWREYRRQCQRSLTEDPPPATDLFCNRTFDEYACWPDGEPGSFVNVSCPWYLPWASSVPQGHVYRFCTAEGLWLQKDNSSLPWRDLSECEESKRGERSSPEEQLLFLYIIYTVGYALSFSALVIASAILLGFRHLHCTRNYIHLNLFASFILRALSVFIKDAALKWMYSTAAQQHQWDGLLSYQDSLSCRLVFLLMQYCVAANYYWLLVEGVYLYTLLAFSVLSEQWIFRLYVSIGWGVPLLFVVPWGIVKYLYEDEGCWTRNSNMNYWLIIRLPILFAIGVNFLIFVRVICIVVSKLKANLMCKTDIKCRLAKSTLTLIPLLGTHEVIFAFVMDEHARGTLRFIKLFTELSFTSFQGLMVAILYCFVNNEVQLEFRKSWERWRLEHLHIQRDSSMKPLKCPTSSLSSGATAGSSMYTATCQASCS

Assay [3] in a line: qHTS of Nrf2 Activators: LOPAC Validation (AID 624149). Also: 0% is about no effect. The following applies: Nrf2/ARE reporter cell assay; series mostly up to 46.1 µM. The essentials: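 Cells (AREc32_Fluc) are plated at 1000 per well in OPTI-MEM containing 5% FBS and left overnight. Compounds are pinned in and incubated 24 hr at 37 deg C, and firefly luciferase is detected with Steady-Glo.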
Assay [4] can be described thus: HTS Assay for Allosteric Antagonists of the Human D2 Dopamine Receptor: Hit Validation in HTRF (AID 624455).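 Also: stable D1 dopamine receptor cell line scored for blocking the D1 response; % is scaled to controls: 0 for no effect and ±100 for the full control effect.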 The settings on record: Cells stably expressing D1 dopamine receptor, inhibition mode; series mostly up to 46.1 µM. The gist of the method: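 Inhibition of the D1-mediated response is measured by HTRF in cells that stably express the D1 dopamine receptor. Compounds reaching this step are hits from calcium-flux antagonism testing at EC80 dopamine in inducible Hek293 Trex D2 cells.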

The nature of assay [5]: qHTS Assay for Identification of Small Molecule Antagonists for NFkB Signaling Pathway. (AID 624479; calls by dose curve;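 also: pathway stimulated with TNF alpha; potency is read from the fitted curve at half-maximal effect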). The following applies: NFkB pathway reporter cell assay, antagonist mode; series mostly up to 38.3 µM.
The nature of assay [6]: Cell Proliferation Assay against the TMD8 Cell Line (AID 651645).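 Also: cells exposed to compound for 48 h before reading.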 The settings on record: TMD8 DLBCL cell line proliferation/viability; at 46.1 µM (top of the series). The gist of the method: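 500 TMD8 cells/well, RPMI + Glutamax, no phenol red, 5% FBS; cpd added immediately; 48 h, 37C, 5% CO2; CellTiter-Glo, luminescence. Controls: DMSO = 100%, bortezomib 9.2 uM final = 0%.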

Assay [7] in a line: Cell Proliferation Assay against the HBL1 Cell Line (AID 651646).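 Also: cells exposed to compound for 48 h before reading.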 The following applies: HBL1 DLBCL cells; at 46.1 µM (top of the series). The gist of the method:
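HBL1, 500 cells/well, RPMI no phenol red + 5% FBS; cpd pinned, 48 h 37C/5% CO2; CellTiter-Glo, 15 min RT, luminescence. % activity: DMSO = 100%, bortezomib 9.2 uM final = 0%.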

A short description of assay [8]: Cell Proliferation Assay against the TMD8 Cell Line (Caspase readout at 8 hrs) (AID 651713). Also: potency is read from the fitted curve at half-maximal effect. The settings on record: TMD8 lymphoma cells, caspase activation luminescence; series mostly up to 46.1 µM. The gist of the method: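 Caspase 3/7 activation in ABC DLBCL TMD8 cells is measured by luminescence after an 8 h compound exposure at 37C. Relative light units are scaled between DMSO (0%) and 9.2 uM final bortezomib (100%).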

A short description of assay [9]: qHTS assay for small molecule agonists of the antioxidant response element (ARE) signaling pathway (AID 651741; active = well fitted activation curve with a large enough effect in the signal ratio; the % refers to the signal ratio; also: % of control where 0% means no effect). The following applies: HepG2 ARE-bla reporter, beta-lactamase FRET ratio, 16 h; series mostly up to 96 µM. The gist of the method:
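Stably integrated ARE-beta-lactamase reporter HepG2 cells; 16 h compound incubation, 37 C; LiveBLAzer FRET substrate 2 h at room temperature; fluorescence intensity.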

A short description of assay [10]: qHTS assay for small molecule activators of the p53 signaling pathway (AID 651743; active = well fitted activation curve with a large enough effect in the signal ratio, not every such curve was filed as active; the % refers to the signal ratio; also: % of control where 0% means no effect). The settings on record: HCT-116 p53RE-bla, beta-lactamase FRET ratio, 16 h; activation: stronger effect = higher value. The essentials:
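Following 16 hours of compound exposure at 37 C, HCT-116 cells bearing the p53RE-bla reporter were loaded with LiveBLAzer B/G FRET substrate for 2 hours at room temperature and fluorescence intensity was recorded.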

Assay [11] in a line: qHTS assay for small molecule activators of the nuclear factor-kappa B (NF-kB) signaling pathway (AID 651749; active = well fitted activation curve with a large enough effect in the signal ratio; the % refers to the signal ratio; also: % of control where 0% means no effect). The following applies: NF-kB-bla ME-180 cells, beta-lactamase FRET ratio, 16 h; stronger effect = higher value. The gist of the method:
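In this qHTS format, compounds acting as activators increase NF-kB-driven beta-lactamase in ME-180 cells, measured as disrupted FRET after 16 hr exposure at 37C and 5% CO2.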

Assay [12] is described as follows: qHTS assay for environmental chemicals that activate the Aryl hydrocarbon Receptor (AhR) signaling pathway (AID 651777). Also: % of control where 0% means no effect; nearly all actives have a fitted effect of over 15% in size. The settings on record: 1A2-DRE human hepatoma cells, luciferase, 24 h; activation: stronger effect = higher value. The gist of the method: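 Luminescence (One-Glo, 30 min, room temperature) reports AhR-driven luciferase in stably transfected human hepatoma cells bearing DRE and CYP1A2 promoter. Cells (1,200/well) were treated with compound for 24 hr at 37 C in qHTS format.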

For assay [13], the target named is Peroxisome proliferator-activated receptor alpha (Homo sapiens) (UniProt Q07869). The assay is described as follows: qHTS assay for small molecule agonists of the peroxisome proliferator-activated receptor alpha (PPARalpha) signaling pathway (AID 651778). Also: % of control where 0% means no effect. The following applies: PathHunter PPARalpha complementation, chemiluminescence, 6 h; max response: stronger effect = higher value. The gist of the method:
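Enzyme-fragment complementation assay in which ligand-bound PPARalpha translocates and forms an active enzyme that generates chemiluminescence. Cells were plated overnight, exposed to compound for 6 hr at 37 C, and then given detection reagent for 60 min at room temperature.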

Assay [14] is described as follows: Cell Proliferation Assay against the TMD8 Cell Line (Caspase readout at 16 hrs) (AID 651712). The following applies: TMD8 lymphoma cells, caspase activation luminescence; series mostly up to 46.1 µM. The essentials: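 Caspase-Glo luminescence after 16 h compound exposure of TMD8 cells, 37 °C, 5% CO2. Medium: RPMI without phenol red, 5% FBS. Normalisation: DMSO = 0%, bortezomib 9.2 uM final = 100%.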

Sequence of Peroxisome proliferator-activated receptor alpha (Homo sapiens) (Q07869 whole entry, looked up, the tested form may be a part): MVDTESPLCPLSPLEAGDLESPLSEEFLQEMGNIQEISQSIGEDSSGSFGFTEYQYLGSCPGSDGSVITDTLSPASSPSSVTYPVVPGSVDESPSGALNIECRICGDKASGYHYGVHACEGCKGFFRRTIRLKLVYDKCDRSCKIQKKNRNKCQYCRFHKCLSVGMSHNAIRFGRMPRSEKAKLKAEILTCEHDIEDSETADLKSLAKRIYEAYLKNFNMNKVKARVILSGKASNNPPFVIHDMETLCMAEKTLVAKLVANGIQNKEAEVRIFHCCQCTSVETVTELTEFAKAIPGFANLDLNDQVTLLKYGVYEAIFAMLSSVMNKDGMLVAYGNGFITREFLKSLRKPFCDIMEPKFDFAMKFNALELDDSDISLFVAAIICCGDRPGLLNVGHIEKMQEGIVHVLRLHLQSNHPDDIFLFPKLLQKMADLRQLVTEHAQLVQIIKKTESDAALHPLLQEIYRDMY

As for `COC[C@H]1OC(=O)c2coc3c2[C@@]1(C)C1=C(C3=O)C2CCC(=O)[C@@]2(C)C[C@H]1OC(C)=O` (stereo partly drawn), the call in [1], in assay [2] and in assay [3] was inactive. For the same molecule, the Potency result in [4] is “inactive”. Moreover, the Potency in assay [5] was 13.3 µM (active); in [8] it was 23.5 µM (active). The viability (% of control) in assay [6] stood at 17.1%. The viability, percent of control in assay [7] is 61.7%.

Take `COc1ccccc1N1CCNCC1`: the molecule was classed as inactive in [1], in assay [2] and in [3]. Further, the Potency result in [4] is “inactive”.

Turning to `Nc1ccncc1`, the call in assay [1], in [2] and in assay [3] was inactive. Further, the Potency result in [4] and in [9] was “inactive” each time. Moreover, the activation in assay [10] is 2.37% (inactive); in assay [11], -0.507% (inactive); in assay [12] it was -2.98% (inactive). Also, the max response in assay [13] was 0.27% (inactive).

For `c1ccc2c(c1)OCC(C1=NCCN1)O2` (stereo not drawn), the call in assay [1] and in assay [2] was inactive. In addition, the Potency result in assay [4] is “inactive”.

On to `Cc1ncc(CNC(=O)N(CCCl)N=O)c(N)n1`, for which the call in assay [1], in [2] and in assay [3] was inactive. Further, the Potency entry in assay [4] is “inactive”.

In the case of `Fc1ccc(C(OCCN2CCN(CCCc3ccccc3)CC2)c2ccc(F)cc2)cc1`, the molecule was classed as inactive in assay [1], in assay [2] and in [3]. For the same molecule, the Potency entry in assay [4] was “inactive”.

Take `C=C(C)[C@H]1Cc2c(ccc3c2O[C@@H]2COc4cc(OC)c(OC)cc4[C@@H]2C3=O)O1`: the result in assay [1], in assay [2] and in assay [3] was inactive. The Potency result in assay [4] is “inactive”. Further, the activation in assay [11] is 7.78% (inactive); in assay [12], 3.42% (inactive). Further, the max response in [13] is 7.18% (inactive).

In the case of `C[C@]12CCC(=O)C(O)=C1CC[C@@H]1[C@@H]2CC[C@]2(C)C(=O)CC[C@@H]12`, in [1], the result was inactive. The viability (% of control) in assay [6] is 87.8%. For the same molecule, in assay [7], the viability, percent of control was found to be 87.5%. The Potency entry in assay [14], in assay [8] and in assay [9] was “inactive” throughout. Further, the activation is -6.6% (inactive) in assay [10], 2.01% (inactive) in assay [11] and 0.0711% (inactive) in assay [12]. Further, in assay [13], the max response was -1.14% (inactive).

As to `CC(=O)[C@H]1CC[C@H]2[C@@H]3CC[C@H]4C[C@](C)(O)CC[C@]4(C)[C@H]3CC[C@]12C`, the molecule was classed as inactive in assay [1], in assay [2] and in [3]. In addition, the Potency entry in [4] was “inactive”.
